Common to all, as to assay: PBM; 200 nM protein, PBS
Common to all, as to details: dsDNA, one strand shown

Test [1] addresses T1, VENTX (Homo sapiens, UniProt O95231 78-163, R121Q).
T1 sequence: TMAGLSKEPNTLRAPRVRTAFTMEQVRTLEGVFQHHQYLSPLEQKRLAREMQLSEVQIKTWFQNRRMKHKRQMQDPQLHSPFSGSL

The target of test [2] is HOXC9 (Homo sapiens, UniProt P31274 178-260, K195R).
In test [3] the target is T2, VENTX (Homo sapiens, UniProt O95231 78-163).
T2 sequence: T1 sequence with Q44R

Test [4] deals with T3, VENTX (Homo sapiens, UniProt O95231 78-163, Y115F).
T3 sequence: T1 sequence with Y38F, Q44R

The target in test [5] is HOXC9 (Homo sapiens, UniProt P31274 178-260).
For test [6], the target named is HOXD13 (Homo sapiens, UniProt P35453 263-343, T313R).
Test [7] concerns the target HOXC9 (Homo sapiens, UniProt P31274 178-260, R193K).
Test [8] addresses HOXD13 (Homo sapiens, UniProt P35453 263-343).
The target of test [9] is HOXD13 (Homo sapiens, UniProt P35453 263-343, T313A).
Test [10] concerns the target HOXC9 (Homo sapiens, UniProt P31274 178-260, R222W).
Test [11] addresses T4, SIX6 (Homo sapiens, UniProt O95475 114-200, L167I).
T4 sequence: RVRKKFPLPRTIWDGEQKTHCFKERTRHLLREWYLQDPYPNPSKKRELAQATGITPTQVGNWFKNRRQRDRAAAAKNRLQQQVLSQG

Test [12] deals with T5, SIX6 (Homo sapiens, UniProt O95475 114-200, L143V).
T5 sequence: T4 sequence with L30V, I54L

The target of test [13] is T6, SIX6 (Homo sapiens, UniProt O95475 114-200, H141N).
T6 sequence: T4 sequence with H28N, I54L

In test [14] the target is T7, SIX6 (Homo sapiens, UniProt O95475 114-200, T165P).
T7 sequence: T4 sequence with T52P, I54L

Test [15] concerns the target T8, SIX6 (Homo sapiens, UniProt O95475 114-200, L167M).
T8 sequence: T4 sequence with I54M

In test [16] the target is T9, SIX6 (Homo sapiens, UniProt O95475 114-200, L143M).
T9 sequence: T4 sequence with L30M, I54L

Test [17] concerns the target T10, SIX6 (Homo sapiens, UniProt O95475 114-200, L143I).
T10 sequence: T4 sequence with L30I, I54L

Test [18] concerns the target T11, SIX6 (Homo sapiens, UniProt O95475 114-200, T165G).
T11 sequence: T4 sequence with T52G, I54L

The target of test [19] is T12, SIX6 (Homo sapiens, UniProt O95475 114-200, T139Q).
T12 sequence: T4 sequence with T26Q, I54L

Test [20] deals with T13, SIX6 (Homo sapiens, UniProt O95475 114-200, T165A).
T13 sequence: T4 sequence with T52A, I54L

Test [21] addresses T14, SIX6 (Homo sapiens, UniProt O95475 114-200, L167V).
T14 sequence: T4 sequence with I54V

Test [22] concerns the target T15, SIX6 (Homo sapiens, UniProt O95475 114-200).
T15 sequence: T4 sequence with I54L

Test [23] has as its target T16, SIX6 (Homo sapiens, UniProt O95475 114-200, T165I).
T16 sequence: T4 sequence with T52I, I54L

The target of test [24] is ALX1 (Homo sapiens, UniProt Q15699 118-204, L144V).
Test [25] concerns the target ALX1 (Homo sapiens, UniProt Q15699 118-204, L144R).
Test [26] concerns the target ALX1 (Homo sapiens, UniProt Q15699 118-204).
The target in test [27] is VAX1 (Homo sapiens, UniProt Q5SQQ9 86-172).
Test [28] concerns the target VAX1 (Homo sapiens, UniProt Q5SQQ9 86-172, T142I).
For test [29], the target named is VAX1 (Homo sapiens, UniProt Q5SQQ9 86-172, K157R).

Residue numbers refer to the chain shown, from its start.

Chain of HOXC9 (Homo sapiens, UniProt P31274 178-260, R222W) (P31274 178-260 R222W): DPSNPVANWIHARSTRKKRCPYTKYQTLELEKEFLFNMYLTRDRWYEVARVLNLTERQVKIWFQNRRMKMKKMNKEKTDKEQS
Chain of HOXC9 (Homo sapiens, UniProt P31274 178-260, K195R) (P31274 178-260 K195R): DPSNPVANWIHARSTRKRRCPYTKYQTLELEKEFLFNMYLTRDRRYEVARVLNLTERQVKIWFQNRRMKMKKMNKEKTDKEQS
Chain of HOXC9 (Homo sapiens, UniProt P31274 178-260, R193K) (P31274 178-260 R193K): as the sequence (P31274 178-260 R222W) above, with R16K, W45R counted along it
Chain of HOXC9 (Homo sapiens, UniProt P31274 178-260) (P31274 178-260): as the sequence (P31274 178-260 R222W) above, with W45R counted along it
Chain of VAX1 (Homo sapiens, UniProt Q5SQQ9 86-172) (Q5SQQ9 86-172): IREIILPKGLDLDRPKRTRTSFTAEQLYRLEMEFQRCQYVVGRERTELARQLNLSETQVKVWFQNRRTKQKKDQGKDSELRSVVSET
Chain of HOXD13 (Homo sapiens, UniProt P35453 263-343) (P35453 263-343): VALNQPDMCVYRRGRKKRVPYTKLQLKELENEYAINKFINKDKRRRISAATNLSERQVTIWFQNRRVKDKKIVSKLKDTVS
Chain of VAX1 (Homo sapiens, UniProt Q5SQQ9 86-172, K157R) (Q5SQQ9 86-172 K157R): as the sequence (Q5SQQ9 86-172) above, with K72R counted along it
Chain of ALX1 (Homo sapiens, UniProt Q15699 118-204, L144V) (Q15699 118-204 L144V): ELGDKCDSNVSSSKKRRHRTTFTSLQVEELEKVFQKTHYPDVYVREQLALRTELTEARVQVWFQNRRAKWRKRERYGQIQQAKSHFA
Chain of ALX1 (Homo sapiens, UniProt Q15699 118-204, L144R) (Q15699 118-204 L144R): as the sequence (Q15699 118-204 L144V) above, with V27R counted along it
Chain of HOXD13 (Homo sapiens, UniProt P35453 263-343, T313A) (P35453 263-343 T313A): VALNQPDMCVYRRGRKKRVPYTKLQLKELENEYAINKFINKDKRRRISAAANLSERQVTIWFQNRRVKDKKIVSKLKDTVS
Chain of ALX1 (Homo sapiens, UniProt Q15699 118-204) (Q15699 118-204): as the sequence (Q15699 118-204 L144V) above, with V27L counted along it
Chain of VAX1 (Homo sapiens, UniProt Q5SQQ9 86-172, T142I) (Q5SQQ9 86-172 T142I): as the sequence (Q5SQQ9 86-172) above, with T57I counted along it
Chain of HOXD13 (Homo sapiens, UniProt P35453 263-343, T313R) (P35453 263-343 T313R): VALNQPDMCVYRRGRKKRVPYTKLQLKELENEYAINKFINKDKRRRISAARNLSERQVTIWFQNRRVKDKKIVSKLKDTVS

For CCCCTCCC, the binding signal is 8.02 upbm affinity estimate (log intensity, higher = more binding, comparable within an allelic series) in [1]; 9.65 upbm affinity estimate (log intensity, higher = more binding, comparable within an allelic series) in test [2]; 7.87 upbm affinity estimate (log intensity, higher = more binding, comparable within an allelic series) in test [3]; 8.02 upbm affinity estimate (log intensity, higher = more binding, comparable within an allelic series) in [4]; 9.76 upbm affinity estimate (log intensity, higher = more binding, comparable within an allelic series) in test [5]; 9.44 upbm affinity estimate (log intensity, higher = more binding, comparable within an allelic series) in test [6]. The binding signal in test [7] was 9.62 upbm affinity estimate (log intensity, higher = more binding, comparable within an allelic series); in test [8], 9.54 upbm affinity estimate (log intensity, higher = more binding, comparable within an allelic series); in test [9] it was 9.62 upbm affinity estimate (log intensity, higher = more binding, comparable within an allelic series); in [10], 9.53 upbm affinity estimate (log intensity, higher = more binding, comparable within an allelic series).

GGCGGAAC: the binding signal in [1] is 8.14 upbm affinity estimate (log intensity, higher = more binding, comparable within an allelic series); in test [11], 8.85 upbm affinity estimate (log intensity, higher = more binding, comparable within an allelic series); in test [3], 8.22 upbm affinity estimate (log intensity, higher = more binding, comparable within an allelic series); in [12], 8.81 upbm affinity estimate (log intensity, higher = more binding, comparable within an allelic series); in test [13], 8.78 upbm affinity estimate (log intensity, higher = more binding, comparable within an allelic series); in [14], 8.99 upbm affinity estimate (log intensity, higher = more binding, comparable within an allelic series). Further, the binding signal in test [4] was 8.15 upbm affinity estimate (log intensity, higher = more binding, comparable within an allelic series); in test [15], 8.81 upbm affinity estimate (log intensity, higher = more binding, comparable within an allelic series); in test [16], 8.85 upbm affinity estimate (log intensity, higher = more binding, comparable within an allelic series); in test [17] it was 8.84 upbm affinity estimate (log intensity, higher = more binding, comparable within an allelic series); in [18], 8.85 upbm affinity estimate (log intensity, higher = more binding, comparable within an allelic series); in test [19] it was 8.82 upbm affinity estimate (log intensity, higher = more binding, comparable within an allelic series). The binding signal was 8.85 upbm affinity estimate (log intensity, higher = more binding, comparable within an allelic series) in [20]; 8.86 upbm affinity estimate (log intensity, higher = more binding, comparable within an allelic series) in test [21]; 8.77 upbm affinity estimate (log intensity, higher = more binding, comparable within an allelic series) in [22]; 8.82 upbm affinity estimate (log intensity, higher = more binding, comparable within an allelic series) in [23].

With CCCCATGC, the binding signal in [1] is 8.07 upbm affinity estimate (log intensity, higher = more binding, comparable within an allelic series); in [2] it was 9.5 upbm affinity estimate (log intensity, higher = more binding, comparable within an allelic series); in test [3], 8.26 upbm affinity estimate (log intensity, higher = more binding, comparable within an allelic series); in test [4], 8.2 upbm affinity estimate (log intensity, higher = more binding, comparable within an allelic series); in test [5], 9.6 upbm affinity estimate (log intensity, higher = more binding, comparable within an allelic series); in test [7], 9.46 upbm affinity estimate (log intensity, higher = more binding, comparable within an allelic series). Also, the binding signal in test [10] is 9.63 upbm affinity estimate (log intensity, higher = more binding, comparable within an allelic series).

Consider CCCCCTGA, for which the binding signal in test [1] was 7.9 upbm affinity estimate (log intensity, higher = more binding, comparable within an allelic series); in test [2] it was 9.31 upbm affinity estimate (log intensity, higher = more binding, comparable within an allelic series); in test [3], 7.95 upbm affinity estimate (log intensity, higher = more binding, comparable within an allelic series); in [4], 7.94 upbm affinity estimate (log intensity, higher = more binding, comparable within an allelic series); in test [5], 9.4 upbm affinity estimate (log intensity, higher = more binding, comparable within an allelic series); in test [24], 6.45 upbm affinity estimate (log intensity, higher = more binding, comparable within an allelic series). The binding signal in [7] is 9.32 upbm affinity estimate (log intensity, higher = more binding, comparable within an allelic series); in [25], 6.47 upbm affinity estimate (log intensity, higher = more binding, comparable within an allelic series); in [10], 9.33 upbm affinity estimate (log intensity, higher = more binding, comparable within an allelic series); in test [26], 6.49 upbm affinity estimate (log intensity, higher = more binding, comparable within an allelic series).

Take CCGGGAGG: the binding signal in test [1] was 8.1 upbm affinity estimate (log intensity, higher = more binding, comparable within an allelic series); in test [2] it was 9.54 upbm affinity estimate (log intensity, higher = more binding, comparable within an allelic series); in test [3] it was 7.94 upbm affinity estimate (log intensity, higher = more binding, comparable within an allelic series); in test [4], 8.13 upbm affinity estimate (log intensity, higher = more binding, comparable within an allelic series); in test [5] it was 9.63 upbm affinity estimate (log intensity, higher = more binding, comparable within an allelic series); in [7], 9.49 upbm affinity estimate (log intensity, higher = more binding, comparable within an allelic series). The binding signal was 7.03 upbm affinity estimate (log intensity, higher = more binding, comparable within an allelic series) in test [27]; 9.7 upbm affinity estimate (log intensity, higher = more binding, comparable within an allelic series) in [10]; 7.12 upbm affinity estimate (log intensity, higher = more binding, comparable within an allelic series) in [28]; 7.11 upbm affinity estimate (log intensity, higher = more binding, comparable within an allelic series) in [29].

These data come from article PMC11006913.
